Laboratory results published in the supplement of paper PMC10849652.
The full data set covers some 7,900 targets. This sample favours those with a hit. About 0.6% of all pairs of compound and target were hits.

Key:
Test in all cases: log2 fold change, soluble protein after heating vs DMSO (PISA); higher = thermal stabilisation; K562 cells, 10 uM, 30 min; active = over 0.2 and 3.5 SD of the protein, either way, in both replicates (recomputed)
saracatinib = compound: CN1CCN(CCOc2cc(OC3CCOCC3)c3c(Nc4c(Cl)ccc5c4OCO5)ncnc3c2)CC1 [saracatinib]
How it was run: (§1)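 K562 cells at 2×10^6 cells/mL were treated for 30 min with 10 μM compound, and aliquots were heated for 3 min over 48°C-58°C before pooling. Extraction used PBS with 0.5% NP-40 at 4°C, and soluble protein was the supernatant after 21,000xg for 90 min, measured by TMTpro 16plex LC-MS/MS with channel sums equalised. Thermal stability values, relative to control samples and from duplicates, are log2 fold changes.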

sotrastaurin = compound: CN1CCN(c2nc(C3=C(c4c[nH]c5ccccc45)C(=O)NC3=O)c3ccccc3n2)CC1 [sotrastaurin]
How it was run: as §1

alvocidib = compound: CN1CC[C@H](c2c(O)cc(O)c3c(=O)cc(-c4ccccc4Cl)oc23)[C@H](O)C1 [alvocidib]
How it was run: as §1

Tubastatin A = compound: CN1CCc2c(c3ccccc3n2Cc2ccc(C(=O)NO)cc2)C1 [Tubastatin A]
How it was run: as §1

[1] = compound: CNC(=O)C1=CC=CC=C1NC2=NC(=NC=C2Cl)NC3=C(C=C(C=C3)N4CCOCC4)OC
How it was run: as §1

defactinib = compound: CNC(=O)c1ccc(Nc2ncc(C(F)(F)F)c(NCc3nccnc3N(C)S(C)(=O)=O)n2)cc1 [defactinib]
How it was run: as §1

rucaparib = compound: CNCc1ccc(-c2[nH]c3cc(F)cc4c3c2CCNC4=O)cc1 [rucaparib]
How it was run: as §1

[2] = compound: CNc1nc(-c2ccc3c(N)n[nH]c3c2)cc(N2C[C@@H](C(=O)NC3CCCCC3)CC[C@H]2C)n1
How it was run: as §1

encorafenib = compound: COC(=O)N[C@@H](C)CNc1nccc(-c2cn(C(C)C)nc2-c2cc(Cl)cc(NS(C)(=O)=O)c2F)n1 [encorafenib]
How it was run: as §1

[3] = compound: COC(=O)[C@H](CCSC)NC(=O)C1=C(C=C(C=C1)NC[C@H](CS)N)C2=CC=CC=C2
How it was run: as §1

[4] = compound: COC1=CC=C(C=C1)CN2C=CC3=C2C=C(C=C3)C(=O)NO
How it was run: as §1

filanesib = compound: CON(C)C(=O)N1N=C(c2cc(F)ccc2F)S[C@@]1(CCCN)c1ccccc1 [filanesib]
How it was run: as §1

zotarolimus = compound: CO[C@H]1C[C@@H]2CC[C@@H](C)[C@@](O)(O2)C(=O)C(=O)N2CCCC[C@H]2C(=O)O[C@H]([C@H](C)C[C@@H]2CC[C@H](n3cnnn3)[C@H](OC)C2)CC(=O)[C@H](C)/C=C(\C)[C@@H](O)[C@@H](OC)C(=O)[C@H](C)C[C@H](C)/C=C/C=C/C=C/1C [zotarolimus]
How it was run: as §1

idasanutlin = compound: COc1cc(C(=O)O)ccc1NC(=O)[C@@H]1N[C@@H](CC(C)(C)C)[C@](C#N)(c2ccc(Cl)cc2F)[C@H]1c1cccc(Cl)c1F [idasanutlin]
How it was run: as §1

alisertib = compound: COc1cc(Nc2ncc3c(n2)-c2ccc(Cl)cc2C(c2c(F)cccc2OC)=NC3)ccc1C(=O)O [alisertib]
How it was run: as §1

[5] = compound: COc1cc2nc(-c3cc(F)ccc3O)nc(N[C@@H]3CNC[C@H]3C(C)(C)O)c2cc1OC
How it was run: as §1

gefitinib = compound: COc1cc2ncnc(Nc3ccc(F)c(Cl)c3)c2cc1OCCCN1CCOCC1 [gefitinib]
How it was run: as §1

[6] = compound: COc1cccc2cc(-c3nc([C@H]4CC[C@H](C(=O)O)CC4)n4ncnc(N)c34)[nH]c12
How it was run: as §1

lapatinib = compound: CS(=O)(=O)CCNCc1ccc(-c2ccc3ncnc(Nc4ccc(OCc5cccc(F)c5)c(Cl)c4)c3c2)o1 [lapatinib]
How it was run: as §1

pictilisib = compound: CS(=O)(=O)N1CCN(Cc2cc3nc(-c4cccc5[nH]ncc45)nc(N4CCOCC4)c3s2)CC1 [pictilisib]
How it was run: as §1

Measured: log2 fold change

IMMT isoform 2 (UniProt Q16891)
Chain of UniProt Q16891 (Q16891 whole entry, looked up): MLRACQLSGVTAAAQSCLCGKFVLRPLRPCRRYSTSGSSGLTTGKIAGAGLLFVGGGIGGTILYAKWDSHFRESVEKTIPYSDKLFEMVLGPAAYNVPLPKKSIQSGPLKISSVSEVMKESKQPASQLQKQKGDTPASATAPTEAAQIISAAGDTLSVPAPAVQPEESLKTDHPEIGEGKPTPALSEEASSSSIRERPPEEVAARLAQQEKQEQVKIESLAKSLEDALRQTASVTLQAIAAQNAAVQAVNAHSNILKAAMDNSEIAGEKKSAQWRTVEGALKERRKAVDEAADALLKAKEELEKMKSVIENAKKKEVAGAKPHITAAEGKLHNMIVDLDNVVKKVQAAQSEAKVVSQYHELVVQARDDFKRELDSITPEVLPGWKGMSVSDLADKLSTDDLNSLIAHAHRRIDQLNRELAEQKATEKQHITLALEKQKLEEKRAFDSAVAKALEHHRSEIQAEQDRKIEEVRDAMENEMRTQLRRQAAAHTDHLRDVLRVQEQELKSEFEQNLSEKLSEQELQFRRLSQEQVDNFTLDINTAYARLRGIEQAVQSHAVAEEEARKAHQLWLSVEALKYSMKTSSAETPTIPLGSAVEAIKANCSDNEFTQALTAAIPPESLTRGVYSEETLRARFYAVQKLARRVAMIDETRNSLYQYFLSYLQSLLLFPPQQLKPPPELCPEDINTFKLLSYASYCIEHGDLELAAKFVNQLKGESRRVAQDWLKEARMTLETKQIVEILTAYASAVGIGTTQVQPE
inactive: saracatinib -0.069 | sotrastaurin -0.036 | alvocidib -0.071 | Tubastatin A -0.076 | [1] 0.131 | defactinib 0.029 | rucaparib 0.023 | [2] -0.111 | encorafenib 0.017 | [3] 0.067 | [4] 0.006 | filanesib -0.101 | zotarolimus -0.045 | idasanutlin 0.04 | alisertib -0.088 | [5] -0.25 | gefitinib -0.006 | [6] 0.017 | lapatinib -0.151 | pictilisib -0.238

LDLR (UniProt P01130)
inactive: saracatinib 0.113 | sotrastaurin 0.003 | alvocidib -0.04 | Tubastatin A -0.002 | [1] 0.003 | defactinib -0.033 | rucaparib 0 | [2] -0.065 | encorafenib 0.01 | [3] 0.104 | [4] -0.012 | filanesib 0.005 | zotarolimus -0.07 | idasanutlin 0.009 | alisertib 0.073 | [5] -0.017 | gefitinib 0.095 | [6] 0.008 | lapatinib 0.042 | pictilisib 0.078

MAPRE3 (UniProt Q9UPY8)
Chain of UniProt Q9UPY8 (Q9UPY8 whole entry, looked up): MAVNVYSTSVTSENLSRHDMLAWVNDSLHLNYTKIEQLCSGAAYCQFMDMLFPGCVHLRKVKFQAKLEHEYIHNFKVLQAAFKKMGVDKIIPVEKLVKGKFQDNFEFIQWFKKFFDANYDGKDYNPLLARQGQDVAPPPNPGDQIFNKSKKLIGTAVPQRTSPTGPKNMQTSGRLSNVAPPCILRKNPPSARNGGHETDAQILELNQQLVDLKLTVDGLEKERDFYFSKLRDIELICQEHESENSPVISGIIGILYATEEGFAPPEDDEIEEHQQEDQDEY
inactive: saracatinib -0.029 | sotrastaurin -0.016 | alvocidib -0.091 | Tubastatin A -0.067 | [1] 0.025 | defactinib -0.031 | rucaparib 0.02 | [2] -0.016 | encorafenib 0.017 | [3] 0.027 | filanesib 0.006 | zotarolimus 0.013 | idasanutlin 0.023 | alisertib 0.022 | [5] 0.033 | gefitinib 0.004 | [6] -0.013 | lapatinib -0.044 | pictilisib -0.008
active: [4] -0.242

KPNA4 (UniProt O00629)
Chain of UniProt O00629 (O00629 whole entry, looked up): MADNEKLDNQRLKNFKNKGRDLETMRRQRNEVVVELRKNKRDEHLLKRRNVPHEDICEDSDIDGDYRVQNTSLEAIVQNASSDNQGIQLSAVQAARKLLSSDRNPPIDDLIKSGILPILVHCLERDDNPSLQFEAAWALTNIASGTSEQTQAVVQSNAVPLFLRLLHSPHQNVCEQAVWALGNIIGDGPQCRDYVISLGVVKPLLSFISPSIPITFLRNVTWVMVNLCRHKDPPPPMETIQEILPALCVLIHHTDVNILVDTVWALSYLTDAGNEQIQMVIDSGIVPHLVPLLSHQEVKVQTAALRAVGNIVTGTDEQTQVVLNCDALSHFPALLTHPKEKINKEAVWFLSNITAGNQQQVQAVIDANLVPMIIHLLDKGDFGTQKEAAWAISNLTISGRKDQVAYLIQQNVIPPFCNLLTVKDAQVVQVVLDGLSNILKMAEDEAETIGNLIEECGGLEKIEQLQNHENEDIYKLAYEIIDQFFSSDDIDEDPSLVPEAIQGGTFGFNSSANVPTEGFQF
inactive: saracatinib 0.013 | sotrastaurin 0.032 | alvocidib -0.085 | Tubastatin A -0.017 | [1] -0.052 | defactinib -0.095 | rucaparib -0.117 | [2] 0 | encorafenib 0.016 | [3] 0.015 | [4] 0.017 | filanesib -0.028 | zotarolimus 0.015 | idasanutlin -0.068 | alisertib -0.026 | [5] -0.091 | gefitinib 0.041 | [6] 0.044 | lapatinib -0.017 | pictilisib -0.025

MICOS13 (UniProt Q5XKP0)
Chain of UniProt Q5XKP0 (Q5XKP0 whole entry, looked up): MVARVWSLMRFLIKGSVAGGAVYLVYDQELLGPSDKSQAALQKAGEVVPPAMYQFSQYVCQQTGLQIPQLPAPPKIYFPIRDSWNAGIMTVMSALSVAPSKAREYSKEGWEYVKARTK
inactive: saracatinib 0.039 | sotrastaurin 0.01 | alvocidib -0.001 | Tubastatin A 0 | [1] 0.005 | defactinib -0.07 | rucaparib -0.041 | [2] -0.017 | encorafenib -0.028 | [3] -0.005 | [4] 0 | filanesib -0.095 | zotarolimus -0.048 | idasanutlin -0.144 | alisertib -0.014 | [5] -0.082 | gefitinib -0.032 | [6] 0.079 | lapatinib -0.063 | pictilisib -0.001

MAPKAPK5 (UniProt Q8IW41)
Chain of UniProt Q8IW41 (Q8IW41 whole entry, looked up): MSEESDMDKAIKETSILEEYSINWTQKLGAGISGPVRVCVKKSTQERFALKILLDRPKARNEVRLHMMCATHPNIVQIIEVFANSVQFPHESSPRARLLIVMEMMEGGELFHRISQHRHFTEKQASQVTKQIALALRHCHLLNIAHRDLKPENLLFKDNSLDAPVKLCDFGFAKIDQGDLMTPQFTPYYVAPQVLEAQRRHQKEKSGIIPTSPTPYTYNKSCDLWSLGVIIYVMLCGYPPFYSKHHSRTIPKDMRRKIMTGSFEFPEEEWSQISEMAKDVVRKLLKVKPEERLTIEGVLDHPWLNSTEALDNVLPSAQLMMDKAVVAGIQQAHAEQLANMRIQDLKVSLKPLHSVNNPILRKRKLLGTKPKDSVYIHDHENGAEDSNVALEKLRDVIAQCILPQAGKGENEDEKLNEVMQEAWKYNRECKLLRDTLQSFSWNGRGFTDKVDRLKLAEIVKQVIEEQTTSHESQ
inactive: saracatinib 0.008 | sotrastaurin -0.028 | alvocidib 0.062 | Tubastatin A 0.036 | [1] -0.02 | defactinib -0.032 | rucaparib 0.095 | [2] -0.039 | encorafenib -0.016 | [3] 0 | [4] -0.011 | filanesib -0.133 | zotarolimus 0.009 | idasanutlin -0.017 | alisertib -0.084 | [5] 0.269 | gefitinib 0 | [6] -0.038 | lapatinib 0.078 | pictilisib 0.134

MED17 (UniProt Q9NVC6)
Chain of UniProt Q9NVC6 (Q9NVC6 whole entry, looked up): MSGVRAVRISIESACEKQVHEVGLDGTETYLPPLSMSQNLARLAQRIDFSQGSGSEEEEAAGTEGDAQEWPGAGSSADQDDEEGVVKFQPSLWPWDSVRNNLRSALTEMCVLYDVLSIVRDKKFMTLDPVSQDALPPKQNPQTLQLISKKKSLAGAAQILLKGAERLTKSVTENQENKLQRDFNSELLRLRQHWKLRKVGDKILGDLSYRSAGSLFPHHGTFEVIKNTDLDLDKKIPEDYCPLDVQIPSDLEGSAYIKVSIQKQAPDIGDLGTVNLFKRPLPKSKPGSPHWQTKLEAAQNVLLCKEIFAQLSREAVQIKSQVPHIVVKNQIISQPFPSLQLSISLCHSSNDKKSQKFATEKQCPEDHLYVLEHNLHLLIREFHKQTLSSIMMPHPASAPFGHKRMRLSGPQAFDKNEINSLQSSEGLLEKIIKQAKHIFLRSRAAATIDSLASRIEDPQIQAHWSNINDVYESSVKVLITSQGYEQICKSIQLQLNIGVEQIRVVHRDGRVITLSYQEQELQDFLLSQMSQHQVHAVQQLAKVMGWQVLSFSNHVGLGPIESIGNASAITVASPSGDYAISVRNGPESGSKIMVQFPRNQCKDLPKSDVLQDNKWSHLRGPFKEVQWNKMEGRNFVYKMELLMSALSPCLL
inactive: saracatinib -0.063 | sotrastaurin -0.145 | alvocidib -0.009 | Tubastatin A 0.009 | [1] -0.049 | defactinib -0.021 | rucaparib 0.109 | [2] 0.031 | encorafenib -0.081 | [3] 0.055 | [4] 0.004 | filanesib 0.019 | zotarolimus -0.052 | idasanutlin 0.166 | alisertib -0.08 | [5] 0.044 | gefitinib 0.016 | [6] -0.018 | lapatinib -0.063 | pictilisib 0.089

KIF13A (UniProt Q9H1H9)
inactive: saracatinib 0.063 | sotrastaurin 0.041 | alvocidib -0.01 | Tubastatin A 0.028 | [1] 0.1 | defactinib -0.026 | rucaparib 0.008 | [2] -0.093 | encorafenib -0.025 | [3] 0.034 | [4] 0.003 | filanesib 0.01 | zotarolimus -0.057 | idasanutlin -0.022 | alisertib -0.022 | [5] 0.037 | gefitinib 0.194 | [6] 0.139 | lapatinib -0.012 | pictilisib -0.097

METTL18 (UniProt O95568)
active: [4] -0.364
inactive: saracatinib 0.024 | sotrastaurin 0.066 | alvocidib -0.056 | Tubastatin A -0.037 | [1] -0.042 | defactinib -0.021 | rucaparib -0.041 | [2] -0.031 | encorafenib 0.108 | [3] -0.176 | filanesib 0.009 | zotarolimus 0.033 | idasanutlin -0.022 | alisertib 0.006 | [5] 0.075 | gefitinib -0.033 | [6] 0.057 | lapatinib 0.069 | pictilisib 0.026

IGFBP4 (UniProt P22692)
Chain of UniProt P22692 (P22692 whole entry, looked up): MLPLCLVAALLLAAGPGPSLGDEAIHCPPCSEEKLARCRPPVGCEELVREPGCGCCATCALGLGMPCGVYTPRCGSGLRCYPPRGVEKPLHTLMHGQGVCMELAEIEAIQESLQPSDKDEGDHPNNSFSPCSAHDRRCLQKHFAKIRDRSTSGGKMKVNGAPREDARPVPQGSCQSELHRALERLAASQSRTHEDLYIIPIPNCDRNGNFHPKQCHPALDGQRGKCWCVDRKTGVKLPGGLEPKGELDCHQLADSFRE
inactive: saracatinib 0.004 | sotrastaurin 0.114 | alvocidib 0.063 | Tubastatin A -0.034 | [1] -0.044 | defactinib 0.036 | rucaparib 0.007 | [2] -0.019 | encorafenib -0.034 | [3] 0.014 | [4] -0.075 | filanesib 0.012 | zotarolimus -0.31 | alisertib 0.009 | [5] -0.024 | gefitinib -0.107 | [6] 0.179 | lapatinib -0.036 | pictilisib -0.022
active: idasanutlin 0.392

MFSD5 isoform 2 (UniProt Q6N075)
inactive: saracatinib 0.058 | sotrastaurin 0.122 | alvocidib 0.029 | Tubastatin A -0.093 | [1] 0.069 | defactinib 0.039 | rucaparib 0.058 | [2] -0.065 | encorafenib -0.022 | [3] 0.012 | [4] 0.037 | filanesib 0.018 | zotarolimus -0.149 | idasanutlin -0.058 | alisertib 0.011 | [5] -0.026 | gefitinib 0.039 | [6] 0.12 | lapatinib 0.045 | pictilisib 0.062

KDM5D isoform 3 (UniProt Q9BY66)
Chain of UniProt Q9BY66 (Q9BY66 whole entry, looked up): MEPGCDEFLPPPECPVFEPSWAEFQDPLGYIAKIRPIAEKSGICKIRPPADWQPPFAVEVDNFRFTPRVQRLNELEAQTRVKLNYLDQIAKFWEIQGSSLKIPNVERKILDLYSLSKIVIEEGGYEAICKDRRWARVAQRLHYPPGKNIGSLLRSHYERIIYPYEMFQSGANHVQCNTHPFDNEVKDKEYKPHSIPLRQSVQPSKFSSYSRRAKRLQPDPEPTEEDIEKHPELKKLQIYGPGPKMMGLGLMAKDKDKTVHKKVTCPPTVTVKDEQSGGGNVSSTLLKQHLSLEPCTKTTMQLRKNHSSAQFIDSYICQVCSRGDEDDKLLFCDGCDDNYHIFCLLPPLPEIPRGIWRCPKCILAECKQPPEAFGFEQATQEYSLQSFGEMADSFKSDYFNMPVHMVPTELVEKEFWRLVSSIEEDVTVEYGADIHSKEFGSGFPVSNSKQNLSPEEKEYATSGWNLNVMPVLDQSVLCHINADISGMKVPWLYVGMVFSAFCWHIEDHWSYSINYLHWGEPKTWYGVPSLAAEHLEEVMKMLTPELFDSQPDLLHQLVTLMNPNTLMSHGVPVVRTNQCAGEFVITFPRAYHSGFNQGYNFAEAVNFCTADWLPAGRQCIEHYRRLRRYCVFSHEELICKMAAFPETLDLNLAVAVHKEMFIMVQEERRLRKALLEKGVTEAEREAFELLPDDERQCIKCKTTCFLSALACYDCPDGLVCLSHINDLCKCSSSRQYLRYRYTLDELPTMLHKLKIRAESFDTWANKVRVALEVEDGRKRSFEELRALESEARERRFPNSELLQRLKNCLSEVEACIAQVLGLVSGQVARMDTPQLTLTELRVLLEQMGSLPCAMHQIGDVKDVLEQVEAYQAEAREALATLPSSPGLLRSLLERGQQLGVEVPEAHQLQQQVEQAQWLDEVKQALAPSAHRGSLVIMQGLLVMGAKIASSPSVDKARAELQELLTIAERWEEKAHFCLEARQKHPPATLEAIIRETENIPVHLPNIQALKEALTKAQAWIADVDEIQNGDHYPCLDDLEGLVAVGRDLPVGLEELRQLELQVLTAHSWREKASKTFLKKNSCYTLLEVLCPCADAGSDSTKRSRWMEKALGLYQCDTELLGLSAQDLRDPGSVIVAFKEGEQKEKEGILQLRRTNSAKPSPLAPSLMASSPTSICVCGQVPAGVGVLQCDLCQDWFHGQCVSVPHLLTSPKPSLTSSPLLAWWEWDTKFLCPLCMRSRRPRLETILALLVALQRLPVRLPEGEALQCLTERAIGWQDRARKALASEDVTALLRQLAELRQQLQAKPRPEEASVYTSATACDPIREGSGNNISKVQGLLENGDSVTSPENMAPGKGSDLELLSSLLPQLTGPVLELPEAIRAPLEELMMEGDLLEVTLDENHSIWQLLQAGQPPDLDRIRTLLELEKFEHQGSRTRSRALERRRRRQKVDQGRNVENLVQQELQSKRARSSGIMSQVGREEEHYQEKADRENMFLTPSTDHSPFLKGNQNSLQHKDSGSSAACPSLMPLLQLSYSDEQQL
active: Tubastatin A -0.451 | [4] -0.592
inactive: saracatinib -0.063 | sotrastaurin 0.078 | alvocidib -0.193 | [1] 0.026 | defactinib -0.357 | rucaparib 0.067 | [2] -0.078 | encorafenib 0.198 | [3] -0.05 | filanesib 0.073 | zotarolimus -0.053 | idasanutlin -0.058 | alisertib -0.044 | [5] 0.045 | gefitinib -0.021 | [6] -0.072 | lapatinib -0.047 | pictilisib 0.049

IKZF1 (UniProt Q13422)
inactive: saracatinib 0.038 | sotrastaurin -0.133 | alvocidib -0.127 | Tubastatin A -0.018 | [1] -0.042 | defactinib -0.1 | rucaparib -0.026 | [2] -0.029 | encorafenib -0.052 | [3] -0.008 | [4] -0.045 | filanesib -0.136 | zotarolimus 0.004 | idasanutlin 0.037 | alisertib -0.019 | [5] 0.01 | gefitinib 0.128 | [6] 0.039 | lapatinib -0.041 | pictilisib 0.026

MAP2K7 isoform 4 (UniProt O14733)
Chain of UniProt O14733 (O14733 whole entry, looked up): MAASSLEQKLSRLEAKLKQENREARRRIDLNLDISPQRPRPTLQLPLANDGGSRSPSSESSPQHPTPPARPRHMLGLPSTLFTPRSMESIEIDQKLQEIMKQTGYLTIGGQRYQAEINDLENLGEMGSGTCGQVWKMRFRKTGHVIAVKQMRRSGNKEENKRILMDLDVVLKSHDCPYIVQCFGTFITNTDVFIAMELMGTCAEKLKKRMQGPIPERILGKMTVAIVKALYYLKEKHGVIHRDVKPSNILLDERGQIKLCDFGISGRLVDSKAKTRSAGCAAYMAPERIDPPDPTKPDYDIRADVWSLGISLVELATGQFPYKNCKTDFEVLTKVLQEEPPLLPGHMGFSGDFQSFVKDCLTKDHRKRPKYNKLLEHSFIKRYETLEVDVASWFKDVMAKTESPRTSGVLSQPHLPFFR
inactive: saracatinib 0.063 | sotrastaurin 0.026 | alvocidib -0.028 | Tubastatin A -0.002 | [1] -0.04 | defactinib -0.012 | rucaparib 0.036 | [2] -0.001 | encorafenib 0.013 | [3] -0.01 | [4] -0.018 | filanesib -0.029 | zotarolimus -0.042 | idasanutlin -0.003 | alisertib -0.029 | [5] 0.019 | gefitinib -0.027 | [6] 0.048 | lapatinib -0.016 | pictilisib 0.137

KIFBP (UniProt Q96EK5)
inactive: saracatinib -0.039 | sotrastaurin 0.029 | alvocidib -0.021 | Tubastatin A -0.01 | [1] 0.02 | defactinib -0.092 | rucaparib 0.045 | [2] -0.019 | encorafenib 0.049 | [3] -0.134 | [4] 0.058 | filanesib -0.095 | zotarolimus 0.074 | idasanutlin -0.09 | alisertib 0.106 | [5] -0.028 | gefitinib 0.01 | [6] 0.01 | lapatinib -0.049 | pictilisib -0.071

LRPPRC (UniProt P42704)
inactive: saracatinib -0.281 | sotrastaurin -0.874 | alvocidib -0.58 | Tubastatin A 0.316 | [1] -0.241 | defactinib -0.346 | rucaparib 0.395 | [2] -0.175 | encorafenib 0.116 | [3] -0.103 | [4] 0.303 | filanesib -0.788 | zotarolimus -0.02 | idasanutlin 0 | alisertib 0.207 | [5] -0.638 | gefitinib -0.189 | [6] 0.119 | lapatinib -0.091 | pictilisib -0.119
